Test results reported in PubChem BioAssay (NCATS).
Where “and” joins values, the source holds several entries; their conditions need not be identical. Equal entries are not always repeated. Unmarked numbers belong to inactive results. Records with an inconclusive call do not appear. Where a call stands in place of a potency, no number is given. Calls of active or inactive are those of the source. Unless noted, the call rests on the fitted dose curve; in most records, active means well fitted curve in the direction sought with a large enough effect; inconclusive means small, poorly fitted or top-dose-only effect, or another doubt; inactive means no such curve, though single readings can be large; an effect the other way counts as inactive or inconclusive.

How the values were obtained:
[1] = target: Cytochrome P450 3A4 (Homo sapiens) (UniProt P08684); assay: qHTS Assay for Activators of Cytochrome P450 3A4 (AID 885); further: nearly all actives have a fitted effect of over 65% in size; further: potency means the concentration at half of the fitted maximal effect
Outline: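 Human CYP3A4 dealkylates Luciferin-PPXE to luciferin, which luciferase detection converts to light. Substrate was at its KM (25uM), buffer 200mM KPO4, reaction 60 min at RT.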

[2] = target: ATP-dependent 6-phosphofructokinase (Trypanosoma brucei brucei) (UniProt O15648); assay: qHTS Assay to Find Inhibitors of T. brucei phosphofructokinase: hit validation (AID 492961);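 further: luminescence reports ADP formed as PFK phosphorylates fructose-6-phosphate with ATP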
Outline: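 PFK 1.25 nM, F6P 0.5 mM, ATP 0.1 mM, MgCl2 5 mM, 0.1 M TEA pH 8.0, Tween20 0.01%, BSA 0.1%; 45 min RT. ADP-Glo two-step detection, luminescence. qHTS titration; curve fitting with curve-class categorization.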

[3] = target: Ubiquitin carboxyl-terminal hydrolase 1 (Homo sapiens) (UniProt O94782); assay: Inhibitors of USP1/UAF1: Pilot qHTS (AID 504865); further: potency means the concentration at half of the fitted maximal effect; nearly all actives have a fitted effect of over 35% in size
Outline: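 USP1/UAF1 complex (1nM) preincubated with compound 15 min at room temperature, then Ub-Rho substrate (150nM final) added. Fluorescence read kinetically at 480/540 nm, 6 reads every 60 seconds. Buffer: 50mM HEPES pH 7.8, 0.5mM EDTA, 0.1 mg/ml BSA, 1mM TCEP, 0.01% Tween-20.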

[4] = S16 Schwann cell viability assay (CellTiter-Glo assay) (AID 624031);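 further: native untransfected S16 rat Schwann cells; cellular ATP luminescence as a viability measure; nearly all actives have a fitted effect of over 70% in size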
Outline: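 Parental S16 cells, 24 h compound, 37 °C. ATP-luminescence viability; DMSO = 0% activity, empty wells as reference; curves classified by fit quality and efficacy.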

[5] = S16 Schwann cell PMP22 intronic element beta-lactamase assay (AID 624044; calls by dose curve; further: nearly all actives have a fitted effect of over 15% in size)
Outline: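 Beta-lactamase reporter under a PMP22 intronic regulatory element in stable S16 rat Schwann cells; 24 h compound exposure. 460 nm blue signal normalized between DMSO (0%) and potassium clavulanate, with 535 nm FRET tracking viability; curves classed by r2 and response.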

[6] = Primary qHTS for small molecule stabilizers of the endoplasmic reticulum resident proteome: Secreted ER Calcium Modulated Protein (SERCaMP) assay (AID 1508630)
Outline: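 The SH-SY5Y reporter protocol was run at 3 concentrations up to 38.3 uM (primary) or 11 concentrations (follow-up): 16 h compound, 100 nM thapsigargin for 4 h, then extracellular luciferase luminescence.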

ATS189 = assay: qHTS profiling for inhibitors of Plasmodium falciparum proliferation (AID 504749); further: nearly all actives have a fitted effect of over 60% in size; further: potency means the concentration at half of the fitted maximal effect; conditions: P. falciparum in erythrocytes, SYBR Green DNA, 72 h; series mostly up to 12.8 µM
Outline: (§1)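 Fluorescence of SYBR Green-bound parasite DNA, read at 485/535 nm, served as the growth measure. Infected erythrocytes were cultured with compound 72 h; artemisinin (0.29 uM) and DMSO wells defined the normalization range.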

ATS95 = assay: as above; conditions: P. falciparum in erythrocytes, SYBR Green DNA, 72 h; series mostly up to 12.8 µM
Outline: as §1

CP185 = assay: as above; conditions: P. falciparum in erythrocytes, SYBR Green DNA, 72 h; series mostly up to 12.8 µM
Outline: as §1

CP201 = assay: as above; conditions: P. falciparum in erythrocytes, SYBR Green DNA, 72 h; series mostly up to 12.8 µM
Outline: as §1

CP211 = assay: as above; conditions: P. falciparum in erythrocytes, SYBR Green DNA, 72 h; series mostly up to 12.8 µM
Outline: as §1

CP238 = assay: as above; conditions: P. falciparum in erythrocytes, SYBR Green DNA, 72 h; series mostly up to 12.8 µM
Outline: as §1

CP256 = assay: as above; conditions: P. falciparum in erythrocytes, SYBR Green DNA, 72 h; series mostly up to 12.8 µM
Outline: as §1

CP262 = assay: as above; conditions: P. falciparum in erythrocytes, SYBR Green DNA, 72 h; series mostly up to 12.8 µM
Outline: as §1

CP266 = assay: as above; conditions: P. falciparum in erythrocytes, SYBR Green DNA, 72 h; series mostly up to 28.7 µM
Outline: as §1

CP297 = assay: as above; conditions: P. falciparum in erythrocytes, SYBR Green DNA, 72 h; series mostly up to 12.8 µM
Outline: as §1

CP305 = assay: as above; conditions: P. falciparum in erythrocytes, SYBR Green DNA, 72 h; series mostly up to 12.8 µM
Outline: as §1

CP325 = assay: as above; conditions: P. falciparum in erythrocytes, SYBR Green DNA, 72 h; series mostly up to 12.8 µM
Outline: as §1

CP335 = assay: as above; conditions: P. falciparum in erythrocytes, SYBR Green DNA, 72 h; series mostly up to 12.8 µM
Outline: as §1

DFO2036 = assay: as above; conditions: P. falciparum in erythrocytes, SYBR Green DNA, 72 h; series mostly up to 12.8 µM
Outline: as §1

DIV17 = assay: as above; conditions: P. falciparum in erythrocytes, SYBR Green DNA, 72 h; series mostly up to 12.8 µM
Outline: as §1

ECU = assay: as above; conditions: P. falciparum in erythrocytes, SYBR Green DNA, 72 h; series mostly up to 12.8 µM
Outline: as §1

FAB9 = assay: as above; conditions: P. falciparum in erythrocytes, SYBR Green DNA, 72 h; series mostly up to 12.8 µM
Outline: as §1

HB3 = assay: as above; conditions: P. falciparum in erythrocytes, SYBR Green DNA, 72 h; series mostly up to 12.8 µM
Outline: as §1

ICS = assay: as above; conditions: P. falciparum in erythrocytes, SYBR Green DNA, 72 h; series mostly up to 12.8 µM
Outline: as §1

JCK = assay: as above; conditions: P. falciparum in erythrocytes, SYBR Green DNA, 72 h; series mostly up to 12.8 µM
Outline: as §1

PC15 = assay: as above; conditions: P. falciparum in erythrocytes, SYBR Green DNA, 72 h; series mostly up to 12.8 µM
Outline: as §1

PC26 = assay: as above; conditions: P. falciparum in erythrocytes, SYBR Green DNA, 72 h; series mostly up to 12.8 µM
Outline: as §1

PC49 = assay: as above; conditions: P. falciparum in erythrocytes, SYBR Green DNA, 72 h; series mostly up to 12.8 µM
Outline: as §1

SC27B = assay: as above; conditions: P. falciparum in erythrocytes, SYBR Green DNA, 72 h; series mostly up to 12.8 µM
Outline: as §1

TAB109 = assay: as above; conditions: P. falciparum in erythrocytes, SYBR Green DNA, 72 h; series mostly up to 12.8 µM
Outline: as §1

TAB113 = assay: as above; conditions: P. falciparum in erythrocytes, SYBR Green DNA, 72 h; series mostly up to 12.8 µM
Outline: as §1

W2 = assay: as above; conditions: P. falciparum in erythrocytes, SYBR Green DNA, 72 h; series mostly up to 12.8 µM
Outline: as §1

[7] = AP1 Signaling Pathway (AID 357; active means well fitted curve in either direction with a large enough effect, not every such curve was filed as active;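 further: ME-180 reporter cells stimulated with EGF at its EC50 level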); conditions: ME-180 AP-1-bla reporter, EGF-induced, beta-lactamase ratio, 5 h; at 7.69 µM (top of the series) unless noted
Outline: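 A ratiometric CCF4 readout (405 nm excitation; 460 and 530 nm emission) quantified AP-1-driven beta-lactamase in ME-180 cells after 5 h with compound and EC50 EGF; AC50 values were derived for activators and inhibitors.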

[8] = Stat Signaling Pathway (AID 446; active means well fitted curve in either direction with a large enough effect, not every such curve was filed as active;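 further: ME-180 cervical cancer cells given 40 pM IL-6 alongside compound; SIE-controlled beta-lactamase reporter measured as 460/530 nm FRET emission ratio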); conditions: ME-180 (cervical carcinoma) SIE beta-lactamase reporter, IL-6 stimulated, 5 h; at 7.69 µM (top of the series) unless noted
Outline: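 Normalization used AC90 stimulation (300 pM IL-6) and AC90 inhibition (125 nM pan-JAK inhibitor at 40 pM IL-6). The underlying signal is SIE-driven beta-lactamase in ME-180 cells after 5 h IL-6 exposure with compound.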

[9] = target: Glucocorticoid receptor (Homo sapiens) (UniProt P04150); assay: GR-EFC Redistribution (AID 451; calls by dose curve; further: potency means the concentration at half of the fitted maximal effect); conditions: CHO-K1 GR-EFC translocation, beta-gal luminescence, 2 h
Outline: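 CHO-K1 cells stably expressing nuclear-localized β-gal enzyme acceptor and GR fused C-terminally to the enzyme donor fragment; ligand-driven nuclear translocation restores β-gal by complementation. Compounds titrated up to 46 uM final, 2 h at 37 °C; luminescence read.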

[10] = target: Mitogen-activated protein kinase 10 (Mus musculus) (UniProt Q61831); assay: JNK3 AlphaScreen Assay (AID 530; active means well fitted curve in either direction with a large enough effect, not every such curve was filed as active;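 further: kinase came from lysate of stimulated human HepG2 cells; signal reports phosphorylation of biotinylated GST-cJun 1-79 at Ser73 with 10 µM ATP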)
Outline: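 Biotinylated GST-cJun(1-79) served as substrate for JNK3 in HepG2 lysates stimulated with IL-1beta and TNF-alpha. ATP was 10 uM final, pH 7.6. Ser73 phosphorylation was quantified by AlphaScreen (680 nm excitation).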

[11] = target: 3',5'-cyclic-AMP phosphodiesterase 4B (Homo sapiens) (UniProt Q07343); assay: qHTS Assay for Inhibitors of PDE-IV (AID 607; active means well fitted activation curve with a large enough effect in the main read-out, with a control signal flat, not every such curve was filed as active)
Outline: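 HEK293 ACTOne cells with CNG channel (1000/well), endogenous PDE4; membrane potential dye, compounds up to 22.9 uM final. Fluorescence Ex 535/Em 590; RO 20-1724 (100 uM final) as reference.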

[12] = target: Cytochrome P450 3A4 (Homo sapiens) (UniProt P08684); assay: qHTS Assay for Inhibitors and Substrates of Cytochrome P450 3A4 (AID 884); further: nearly all actives have a fitted effect of over 50% in size
Outline: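 Luminescent readout of luciferin produced by CYP3A4 (20 nM) dealkylation of Luciferin-PPXE, 25 uM (its KM). NADPH-driven reaction ran 60 min at RT after 10 min compound preincubation; data scaled to 57 uM ketoconazole as 100% inhibition.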

[13] = target: Cytochrome P450 1A2 (Homo sapiens) (UniProt P05177); assay: p450-cyp1a2 (AID 410; calls by dose curve; further: potency means the concentration at half of the fitted maximal effect)
Outline: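 Read-out is luminescence from luciferin produced by CYP1A2 demethylation of Luciferin-ME (100uM, at Km). Detection reagent stopped the 60 min NADPH-dependent reaction; signals were normalized to 57 uM furafylline.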

[14] = target: Glucocorticoid receptor (Homo sapiens) (UniProt P04150); assay: GR-GFP Redistribution (AID 450;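 active means compounds whose dose series gives a full or clear partial fitted curve of increased nuclear translocation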; further: potency means the concentration at half of the fitted maximal effect); conditions: U2OS GR-GFP nuclear translocation, laser cytometry, 2 h
[15] = target: Cytochrome P450 2C9 (Homo sapiens) (UniProt P11712); assay: qHTS Assay for Inhibitors and Substrates of Cytochrome P450 2C9 (AID 883); further: nearly all actives have a fitted effect of over 60% in size
Outline: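 Human CYP2C9 (10nM) hydroxylated Luciferin-H (100uM, at its KM) to luciferin in 25mM KPO4. Compound was preincubated 10 min at 37C, then NADPH regeneration started a 60 min reaction at 37C. Luminescence was read after detection reagent, normalized to 57uM sulphaphenazole.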

[16] = target: Cytochrome P450 2D6 (Homo sapiens) (UniProt P10635); assay: qHTS Assay for Inhibitors and Substrates of Cytochrome P450 2D6 (AID 891); further: potency means the concentration at half of the fitted maximal effect; nearly all actives have a fitted effect of over 60% in size
Outline: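 Luminescent read-out of luciferin formed by 5 nM human CYP2D6 demethylating 30 uM Luciferin-ME EGE (Km level) over 60 min at room temperature after NADPH regeneration addition. Data normalized to full inhibition by 1.43 uM quinidine.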

[17] = target: Cytochrome P450 2C19 (Homo sapiens) (UniProt P33261); assay: qHTS Assay for Inhibitors and Substrates of Cytochrome P450 2C19 (AID 899); further: potency means the concentration at half of the fitted maximal effect; nearly all actives have a fitted effect of over 60% in size
Outline: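 Human CYP2C19 (5nM) with Luciferin-H EGE at 10uM (its KM) in 50mM KPO4 was preincubated with compound for 10 min at 37C. NADPH regeneration started a 60 min 37C reaction. Luciferin was read by luminescence, normalized to 57uM ketoconazole.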

Chain of Cytochrome P450 3A4 (Homo sapiens) (P08684 whole entry, looked up): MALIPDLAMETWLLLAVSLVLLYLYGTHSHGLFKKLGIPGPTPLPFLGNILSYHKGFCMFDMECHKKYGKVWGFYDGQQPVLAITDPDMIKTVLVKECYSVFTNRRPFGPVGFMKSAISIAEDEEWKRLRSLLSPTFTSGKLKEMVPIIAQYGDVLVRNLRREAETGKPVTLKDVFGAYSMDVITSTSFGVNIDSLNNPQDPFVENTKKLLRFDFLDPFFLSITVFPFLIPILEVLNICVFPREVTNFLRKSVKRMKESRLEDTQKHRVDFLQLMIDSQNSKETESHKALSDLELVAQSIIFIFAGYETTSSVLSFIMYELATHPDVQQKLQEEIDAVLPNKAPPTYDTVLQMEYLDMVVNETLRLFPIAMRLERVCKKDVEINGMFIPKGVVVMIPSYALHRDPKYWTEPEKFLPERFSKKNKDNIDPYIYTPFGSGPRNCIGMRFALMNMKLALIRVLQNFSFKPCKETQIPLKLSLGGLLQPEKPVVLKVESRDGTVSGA
Chain of Glucocorticoid receptor (Homo sapiens) (P04150 whole entry, looked up, the tested form may be a part): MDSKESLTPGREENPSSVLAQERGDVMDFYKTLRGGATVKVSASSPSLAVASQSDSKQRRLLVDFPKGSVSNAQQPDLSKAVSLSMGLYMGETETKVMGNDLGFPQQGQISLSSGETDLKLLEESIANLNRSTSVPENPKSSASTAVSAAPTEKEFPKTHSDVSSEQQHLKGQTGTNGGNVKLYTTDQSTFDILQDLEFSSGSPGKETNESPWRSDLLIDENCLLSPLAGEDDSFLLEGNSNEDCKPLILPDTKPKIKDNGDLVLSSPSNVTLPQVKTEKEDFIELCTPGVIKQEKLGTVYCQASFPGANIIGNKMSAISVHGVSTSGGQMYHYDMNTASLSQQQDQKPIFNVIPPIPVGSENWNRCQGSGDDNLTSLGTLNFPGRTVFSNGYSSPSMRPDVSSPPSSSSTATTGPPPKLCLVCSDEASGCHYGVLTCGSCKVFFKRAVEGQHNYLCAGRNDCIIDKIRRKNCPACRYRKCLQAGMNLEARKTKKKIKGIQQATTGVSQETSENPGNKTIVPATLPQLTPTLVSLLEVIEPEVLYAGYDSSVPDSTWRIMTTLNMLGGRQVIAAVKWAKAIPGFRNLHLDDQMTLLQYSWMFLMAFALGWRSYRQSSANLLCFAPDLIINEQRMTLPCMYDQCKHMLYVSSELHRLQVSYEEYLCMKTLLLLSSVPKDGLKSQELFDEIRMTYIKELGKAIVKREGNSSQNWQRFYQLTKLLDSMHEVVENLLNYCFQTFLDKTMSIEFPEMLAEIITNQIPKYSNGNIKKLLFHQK
Chain of Ubiquitin carboxyl-terminal hydrolase 1 (Homo sapiens) (O94782 whole entry, looked up): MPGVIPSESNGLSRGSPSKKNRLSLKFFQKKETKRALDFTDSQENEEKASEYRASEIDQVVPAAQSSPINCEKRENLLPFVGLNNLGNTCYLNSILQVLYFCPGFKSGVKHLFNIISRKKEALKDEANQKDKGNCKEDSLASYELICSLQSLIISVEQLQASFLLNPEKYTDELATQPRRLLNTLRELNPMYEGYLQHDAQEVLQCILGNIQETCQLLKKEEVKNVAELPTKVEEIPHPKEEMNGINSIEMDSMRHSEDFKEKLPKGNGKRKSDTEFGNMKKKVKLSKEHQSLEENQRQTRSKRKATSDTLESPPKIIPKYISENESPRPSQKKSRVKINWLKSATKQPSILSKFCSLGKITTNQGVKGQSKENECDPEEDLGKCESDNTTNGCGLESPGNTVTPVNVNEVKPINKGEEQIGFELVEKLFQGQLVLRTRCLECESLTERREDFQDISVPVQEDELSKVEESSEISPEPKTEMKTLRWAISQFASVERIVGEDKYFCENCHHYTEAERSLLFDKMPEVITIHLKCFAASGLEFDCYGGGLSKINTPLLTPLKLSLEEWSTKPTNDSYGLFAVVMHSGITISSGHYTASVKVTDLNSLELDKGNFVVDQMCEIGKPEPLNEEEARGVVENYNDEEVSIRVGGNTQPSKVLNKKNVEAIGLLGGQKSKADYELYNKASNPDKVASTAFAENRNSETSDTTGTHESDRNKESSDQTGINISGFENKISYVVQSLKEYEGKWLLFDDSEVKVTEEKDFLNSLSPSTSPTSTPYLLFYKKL
Chain of 3',5'-cyclic-AMP phosphodiesterase 4B (Homo sapiens) (Q07343 whole entry, looked up): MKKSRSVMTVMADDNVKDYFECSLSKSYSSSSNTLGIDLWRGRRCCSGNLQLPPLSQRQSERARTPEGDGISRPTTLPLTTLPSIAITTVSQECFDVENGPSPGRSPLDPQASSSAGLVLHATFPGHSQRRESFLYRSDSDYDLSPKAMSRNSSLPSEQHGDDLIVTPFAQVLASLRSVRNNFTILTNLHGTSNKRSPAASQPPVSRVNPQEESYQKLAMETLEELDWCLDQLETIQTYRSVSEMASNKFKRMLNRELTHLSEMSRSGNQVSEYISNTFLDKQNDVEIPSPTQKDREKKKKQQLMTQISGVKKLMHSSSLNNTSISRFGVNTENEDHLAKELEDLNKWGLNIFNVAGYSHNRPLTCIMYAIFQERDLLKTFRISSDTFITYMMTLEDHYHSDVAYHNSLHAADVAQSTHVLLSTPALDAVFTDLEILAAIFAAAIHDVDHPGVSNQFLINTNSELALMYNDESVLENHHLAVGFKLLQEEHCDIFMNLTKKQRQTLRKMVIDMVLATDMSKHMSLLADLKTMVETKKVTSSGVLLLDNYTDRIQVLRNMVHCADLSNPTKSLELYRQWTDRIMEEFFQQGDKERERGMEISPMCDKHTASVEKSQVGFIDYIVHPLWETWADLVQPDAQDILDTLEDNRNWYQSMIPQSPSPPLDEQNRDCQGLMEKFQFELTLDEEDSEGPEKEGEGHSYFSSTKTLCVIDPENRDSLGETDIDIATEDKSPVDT
Chain of Cytochrome P450 1A2 (Homo sapiens) (P05177 whole entry, looked up): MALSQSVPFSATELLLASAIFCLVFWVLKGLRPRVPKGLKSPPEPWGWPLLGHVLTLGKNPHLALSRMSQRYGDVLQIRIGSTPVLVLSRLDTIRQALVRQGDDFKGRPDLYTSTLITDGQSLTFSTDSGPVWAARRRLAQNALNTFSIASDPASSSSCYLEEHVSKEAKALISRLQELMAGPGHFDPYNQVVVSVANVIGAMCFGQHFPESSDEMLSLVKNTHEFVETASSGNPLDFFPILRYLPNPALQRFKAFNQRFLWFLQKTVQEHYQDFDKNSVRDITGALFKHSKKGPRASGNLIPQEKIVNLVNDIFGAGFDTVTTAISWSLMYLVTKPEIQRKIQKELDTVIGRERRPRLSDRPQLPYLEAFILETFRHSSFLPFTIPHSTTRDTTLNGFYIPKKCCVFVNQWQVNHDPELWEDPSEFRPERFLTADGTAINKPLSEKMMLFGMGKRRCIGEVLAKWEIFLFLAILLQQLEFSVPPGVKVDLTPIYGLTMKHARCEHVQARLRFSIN
Chain of ATP-dependent 6-phosphofructokinase (Trypanosoma brucei brucei) (O15648 whole entry, looked up): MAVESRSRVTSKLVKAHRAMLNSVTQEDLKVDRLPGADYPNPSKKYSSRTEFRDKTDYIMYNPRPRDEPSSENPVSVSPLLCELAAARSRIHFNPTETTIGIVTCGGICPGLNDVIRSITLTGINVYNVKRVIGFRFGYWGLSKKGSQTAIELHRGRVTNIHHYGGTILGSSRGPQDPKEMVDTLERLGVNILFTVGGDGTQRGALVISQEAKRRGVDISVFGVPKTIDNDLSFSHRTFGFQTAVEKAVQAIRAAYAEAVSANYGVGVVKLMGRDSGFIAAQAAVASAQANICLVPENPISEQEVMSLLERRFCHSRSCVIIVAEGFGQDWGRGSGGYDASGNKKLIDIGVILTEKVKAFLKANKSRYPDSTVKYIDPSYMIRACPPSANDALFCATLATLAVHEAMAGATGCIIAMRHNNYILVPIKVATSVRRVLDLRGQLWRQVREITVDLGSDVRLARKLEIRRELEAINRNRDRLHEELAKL
Chain of Cytochrome P450 2C9 (Homo sapiens) (P11712 whole entry, looked up): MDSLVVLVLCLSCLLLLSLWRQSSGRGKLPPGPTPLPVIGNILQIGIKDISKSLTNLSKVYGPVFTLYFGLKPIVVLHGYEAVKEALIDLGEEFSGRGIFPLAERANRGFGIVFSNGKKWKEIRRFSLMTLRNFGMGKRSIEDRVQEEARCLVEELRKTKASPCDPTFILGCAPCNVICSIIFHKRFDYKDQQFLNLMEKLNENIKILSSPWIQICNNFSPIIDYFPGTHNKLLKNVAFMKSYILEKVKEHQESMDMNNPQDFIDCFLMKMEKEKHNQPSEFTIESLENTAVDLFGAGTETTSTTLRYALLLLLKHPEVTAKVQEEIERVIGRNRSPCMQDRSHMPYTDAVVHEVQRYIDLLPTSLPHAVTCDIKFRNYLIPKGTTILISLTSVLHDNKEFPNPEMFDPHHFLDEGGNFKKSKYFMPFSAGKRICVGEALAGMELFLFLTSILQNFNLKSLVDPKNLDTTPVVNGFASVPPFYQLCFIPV
Chain of Cytochrome P450 2D6 (Homo sapiens) (P10635 whole entry, looked up): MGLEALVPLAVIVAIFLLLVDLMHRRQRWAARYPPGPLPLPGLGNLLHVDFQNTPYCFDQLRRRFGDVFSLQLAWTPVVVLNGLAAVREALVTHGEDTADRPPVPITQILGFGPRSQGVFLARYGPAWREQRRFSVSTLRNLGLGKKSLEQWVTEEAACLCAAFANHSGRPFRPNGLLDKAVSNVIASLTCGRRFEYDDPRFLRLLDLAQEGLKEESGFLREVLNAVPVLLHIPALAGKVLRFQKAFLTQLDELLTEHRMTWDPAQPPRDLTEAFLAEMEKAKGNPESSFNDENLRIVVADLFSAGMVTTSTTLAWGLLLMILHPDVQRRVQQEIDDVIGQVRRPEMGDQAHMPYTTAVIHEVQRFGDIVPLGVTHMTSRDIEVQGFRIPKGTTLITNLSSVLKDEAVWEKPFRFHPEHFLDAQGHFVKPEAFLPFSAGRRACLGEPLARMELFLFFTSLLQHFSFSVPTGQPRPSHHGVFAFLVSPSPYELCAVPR

COc1cc(/C=C/C(=O)/C=C(O)/C=C/c2ccc(O)c(OC)c2)ccc1O
Potency [1]: inactive | outcome [2]: inactive | Potency [3]: 12.6 µM (active) and 31.6 µM (active) | Potency [4]: inactive | outcome [5]: inactive | outcome [6]: inactive | Potency (ATS189): inactive | Potency (ATS95): inactive | Potency (CP185): inactive | Potency (CP201): inactive | Potency (CP211): inactive | Potency (CP238): inactive | Potency (CP256): inactive | Potency (CP262): inactive | Potency (CP266): inactive | Potency (CP297): 15.1 µM (active) | Potency (CP305): inactive | Potency (CP325): inactive | Potency (CP335): inactive | Potency (DFO2036): inactive | Potency (DIV17): 12 µM (active) | Potency (ECU): inactive | Potency (FAB9): inactive | Potency (HB3): inactive | Potency (ICS): 10 µM (active) | Potency (JCK): inactive | Potency (PC15): inactive | Potency (PC26): 12 µM (active) | Potency (PC49): inactive | Potency (SC27B): inactive | Potency (TAB109): inactive | Potency (TAB113): inactive | Potency (W2): 15.1 µM (active)

N#Cc1cccc(NC(=O)N2CC[C@@]3(CCCN(C(=O)c4cccc(F)c4)C3)C2)c1
activity change, negative = inhibition [7]: -20.8% | activity, negative = inhibition [8]: -2.81% | Potency [9]: > 46 µM | Potency [10]: inactive | Potency [11]: inactive | Potency [1]: inactive | outcome [6]: inactive

CC[C@@H]1Cn2c(c3nc(-c4ccccc4)nc-3n(C)c2=O)N1
Potency [12]: inactive | Potency [1]: 12.6 µM (active) | outcome [6]: inactive

C=CCNC(=O)c1cc([N+](=O)[O-])cc2c(=O)[nH]c(Nc3ccc(Cl)c(Cl)c3)nc12
Potency [1]: inactive | outcome [6]: inactive

COc1cc2c(cc1OC)C(=O)Cc1ccc3c(c1CN(C)CC2)OCO3
Potency [13]: inactive | Potency [14]: > 46 µM | Potency [9]: > 46 µM | Potency [10]: inactive | Potency [11]: inactive | Potency [15]: inactive | Potency [12]: inactive | Potency [16]: 0.0251 µM (active) | Potency [17]: 10 µM (active) | outcome [6]: inactive

CCCC[P+](CCCC)(CCCC)Cc1ccc(NC(=O)[C@@H](Cc2ccc3ccccc3c2)NC(=NC2CCCCC2)NC2CCCCC2)cc1
Potency [13]: 31.6 µM (active) | Potency [14]: > 46 µM | Potency [9]: > 46 µM | Potency [1]: inactive | outcome [6]: inactive
